PubChem BioAssay (EPA / NIEHS)
“And” between values parts separate entries of the source, which are not always exact repeats. Equal values may be shown once. The source holds several records for some structures; these can differ, active in one and inactive in another. The source made the active and inactive calls. How the source made its calls: active means hit-call score of the fitted dose curve at least 0.9, where 1 is the maximum; inactive means score below 0.9.

Legend:
[1] = read-out: Intercellular Adhesion Molecule 1 (ICAM1), ICAM1 (gene 3383); experiment: BSK_hDFCGF_ICAM1: BioMAP Diversity Plus: hDFCGF Assay for Intercellular Adhesion Molecule 1 (ICAM1) Biomarker Activity (AID 2284287); settings: primary human foreskin fibroblasts
Method in brief: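 Primary human foreskin fibroblasts (hDFCGF system) dosed with chemical; ICAM-1 quantified by ELISA at 24 h relative to DMSO. Parallel SRB total-protein staining to assess overt cytotoxicity.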

CD40, CD40 (gene 958) = experiment: BSK_IMphg_CD40: BioMAP Diversity Plus: IMphg Assay for CD40 Biomarker Activity (AID 2284288); settings: primary human endothelial cells with macrophages
Description: (§1) BSK_IMphg is a cell-based, multiplexed-readout assay that uses venular endothelial cells and macrophages, a human vascular primary cell, with measurements taken at 24 hours after chemical dosing in a microplate: 96-well plate.BSK_IMphg_CD40 is an assay component measured in the BSK_IMphg assay. It measures CD40 antibody related to regulation of gene expression using ELISA technology.Data from the assay component BSK_IMphg_CD40 was analyzed at the endpoint, BSK_IMphg_CD40, in the positive analysis fitting direction relative to DMSO as the negative control and baseline of activity. Using a type of binding reporter, gain or loss-of-signal activity can be used to understand protein changes. To generalize the intended target to other relatable targets, this assay endpoint is annotated to the 'cytokine' intended target family, where the subfamily is 'inflammatory factor'.
(§2) The levels of cell surface (or secreted, indicated by the prefix "s") biomarker endpoints were measured by ELISA. Overt cytotoxicity to cells in confluent adherent cultures (all systems other than the BT system) was assessed by measuring total protein levels using sulforhodamine B (SRB) staining in parallel cultures at the time of biomarker measurements, indicated as SRB endpoints. For proliferation assays for adherent cell types, individual cell types are cultured at sub-confluence and relative cell numbers quantified by SRB staining at time points optimized for each system (48 h: 3C and CASM3C systems; 72 h: BT and HDF3CGF systems; 96 h: SAg system). SRB was performed by staining cells with 0.1% SRB after fixation with 10% TCA and reading wells at 560 nm.Viability and proliferation of PBMC (T cells) was quantified by Alamar Blue reduction for the SAg and BT systems. For PBMC viability (referred to as PBMC Cytotoxicity within the assay endpoint names), cells were plated (75,000/well in a 96-well plate) and then chemical samples added for 1 h before addition of activators, SEB and TSST-1 (20 ng/mL final concentration each). Cells were incubated for 90 h. Then, Alamar Blue (20 uL/well) (Invitrogen, Cat DAL1100) was added for 6 h, and the plates were read with a fluorescence microplate reader at 546/580 nm (excitation/emission). For PBMC proliferation, cells were plated and activated as above but incubated for only 16 h prior to addition of Alamar Blue. Plates were read after 6 h.

[2] = read-out: TIMP metallopeptidase inhibitor 2 (TIMP2), TIMP2 (gene 7077); experiment: BSK_hDFCGF_TIMP2: BioMAP Diversity Plus: hDFCGF Assay for TIMP metallopeptidase inhibitor 2 (TIMP2) Biomarker Activity (AID 2284289); settings: primary human foreskin fibroblasts
Method in brief: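 Primary human foreskin fibroblasts in the hDFCGF system, dosed for 24 h; TIMP-2 level measured by ELISA, fitted in the positive direction against DMSO; cytotoxicity checked in parallel by sulforhodamine B total protein staining.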

[3] = read-out: Interleukin-1 alpha (IL1a), IL1A (gene 3552); experiment: BSK_IMphg_IL1a: BioMAP Diversity Plus: IMphg Assay for Interleukin-1 alpha (IL1a) Biomarker Activity (AID 2284290); settings: primary human endothelial cells with macrophages
Method in brief: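 Human venular endothelial cells co-cultured with macrophages, IMphg system. IL-1α is measured by ELISA 24 h after dosing and fitted in the positive direction against DMSO. Cytotoxicity is assessed by SRB staining of parallel cultures.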

[4] = read-out: E-selectin (Homo sapiens) (UniProt P16581); experiment: BSK_IMphg_ESelectin: BioMAP Diversity Plus: IMphg Assay for Eselectin Biomarker Activity (AID 2284291); settings: primary human endothelial cells with macrophages
Description: as §1, with “plate.BSK_IMphg_ESelectin” for “plate.BSK_IMphg_CD40”, “E-selectin” for “CD40”, “BSK_IMphg_ESelectin” for “BSK_IMphg_CD40”, “BSK_IMphg_ESelectin,” for “BSK_IMphg_CD40,”, “'cell adhesion molecules'” for “'cytokine'”, “'selectins'.” for “'inflammatory factor'.”
as §2

[5] = BSK_IMphg_SRB: Viability Assessment in the BioMAP Diversity Plus: IMphg Assay (AID 2284292); settings: primary human endothelial cells with macrophages;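 further: measured one day after compound addition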
Method in brief: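 Human venular endothelial cells with macrophages, 24 h after chemical dosing; total protein by 0.1% SRB staining after 10% TCA fixation, read at 560 nm. Positive-direction fitting versus DMSO baseline.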

[6] = read-out: Macrophage colony-stimulating factor (MCSF), CSF1 (gene 1435); experiment: BSK_IMphg_MCSF: BioMAP Diversity Plus: IMphg Assay for Macrophage colony-stimulating factor (MCSF) Biomarker Activity (AID 2284293); settings: primary human endothelial cells with macrophages
Method in brief: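 Co-culture of human venular endothelial cells and macrophages, 24 hours of chemical exposure. M-CSF quantified by ELISA, with parallel SRB total-protein staining for cytotoxicity; activity fitted relative to DMSO.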

[7] = read-out: Interleukin-10 (IL10), IL10 (gene 3586); experiment: BSK_IMphg_IL10: BioMAP Diversity Plus: IMphg Assay for Interleukin-10 (IL10) Biomarker Activity (AID 2284294); settings: primary human endothelial cells with macrophages
Method in brief: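 Human venular endothelial cells cocultured with macrophages, dosed 24 h; IL-10 measured by ELISA, activity relative to DMSO. Cytotoxicity assessed in parallel cultures by sulforhodamine B total-protein staining.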

[8] = BSK_IMphg_SRB.Mphg: Macrophage Viability Assessment in the BioMAP Diversity Plus: IMphg Assay (AID 2284295); settings: primary human endothelial cells with macrophages
Method in brief: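 Venular endothelial cells co-cultured with macrophages, read 24 h after dosing. Total protein measured by 0.1% SRB staining after 10% TCA fixation, absorbance at 560 nm. Fitted in positive direction against DMSO baseline.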

[9] = read-out: Thrombomodulin, THBD (gene 7056); experiment: BSK_LPS_Thrombomodulin: BioMAP Diversity Plus: LPS Assay for Thrombomodulin Biomarker Activity (AID 2284296); settings: primary human HUVEC with PBMC
Method in brief: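 Human umbilical vein endothelial cells co-cultured with PBMC and stimulated with LPS; cell-surface thrombomodulin measured by ELISA 24 hours after compound. Gain or loss versus DMSO; cytotoxicity checked by SRB staining in parallel cultures.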

Chain of E-selectin (Homo sapiens) (P16581 whole entry, looked up): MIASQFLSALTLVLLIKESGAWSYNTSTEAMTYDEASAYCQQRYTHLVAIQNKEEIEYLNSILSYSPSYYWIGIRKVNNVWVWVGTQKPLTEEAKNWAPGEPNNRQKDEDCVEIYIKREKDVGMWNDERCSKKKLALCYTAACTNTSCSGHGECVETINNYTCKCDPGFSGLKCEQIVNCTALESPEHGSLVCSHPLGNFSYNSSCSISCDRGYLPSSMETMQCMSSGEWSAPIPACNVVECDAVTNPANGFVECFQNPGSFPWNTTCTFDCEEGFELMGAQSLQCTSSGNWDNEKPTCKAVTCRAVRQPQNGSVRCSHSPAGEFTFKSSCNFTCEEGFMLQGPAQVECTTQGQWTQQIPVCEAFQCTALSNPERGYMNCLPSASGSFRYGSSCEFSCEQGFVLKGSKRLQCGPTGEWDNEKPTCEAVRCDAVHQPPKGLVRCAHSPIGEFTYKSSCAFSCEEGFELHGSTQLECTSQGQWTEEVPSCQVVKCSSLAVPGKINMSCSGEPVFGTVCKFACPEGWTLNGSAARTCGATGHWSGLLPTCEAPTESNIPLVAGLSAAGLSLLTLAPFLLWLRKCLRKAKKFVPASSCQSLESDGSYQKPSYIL

Row | Compound | AC50 [1] | outcome (CD40, CD40 (gene 958)) | AC50 [2] | outcome [3] | AC50 [4] | outcome [4] | outcome [5] | outcome [6] | outcome [7] | AC50 [8] | outcome [8] | outcome [9] | outcome [2] | AC50 [3] | AC50 [5] | AC50 [6] | AC50 [7] | AC50 [9] | outcome [1] | AC50 (CD40, CD40 (gene 958))
1 | OCCC(F)(F)C(F)(F)C(F)(F)C(F)(F)C(F)(F)C(F)(F)F | 44 µM (active) and 54 µM (active) | inactive | 52.5 µM (active) and 47 µM (active) | inactive | 55.2 µM (active) | inactive | inactive | inactive | inactive | 39.8 µM (active) | inactive | inactive | – | – | – | – | – | – | – | –
2 | FC(F)(I)C(F)(F)C(F)(F)C(F)(F)C(F)(F)C(F)(F)I | 5.98 µM (active) [middle of 5 runs] | inactive | 5.93 µM (active) and 5.41 µM (active) and 5.49 µM (active) | inactive | 46.1 µM (active) [middle of 5 runs] | – | – | – | – | 12.6 µM (active) [middle of 5 runs] | – | inactive | inactive | 30 µM (active) and 22.7 µM (active) and 39.1 µM (active) | 43.5 µM (active) [middle of 5 runs] | 44.4 µM (active) [middle of 5 runs] | 33.9 µM (active) [middle of 5 runs] | 14.6 µM (active) and 23.5 µM (active) | – | –
3 | NCC(F)(F)C(F)(F)C(F)(F)C(F)(F)C(F)(F)C(F)(F)C(F)(F)F | – | inactive | – | inactive | – | inactive | inactive | inactive | inactive | 0.22 µM (active) | inactive | inactive | inactive | – | – | – | – | – | inactive | 24 µM (active)
4 | C[C@@H]1C[C@H]2[C@@H]3CCC4=CC(=O)C=C[C@]4(C)[C@@]3(F)[C@@H](O)C[C@]2(C)[C@@]1(O)C(=O)COP(=O)(O)O | – | inactive | 966 nM (active) | inactive | 580 nM (active) and 1.5 µM (active) | – | inactive | inactive | – | 4.66 µM (active) | inactive | inactive | inactive | 3.58 µM (active) | – | – | 954 nM (active) and 1.38 µM (active) | – | inactive | 13.3 µM (active)
5 | OCCC(F)(F)C(F)(F)C(F)(F)C(F)(F)C(F)(F)C(F)(F)C(F)(F)C(F)(F)F | 18.1 µM (active) and 18.3 µM (active) | – | 5.95 µM (active) and 16.2 µM (active) | inactive | 47.2 µM (active) and 49.9 µM (active) | – | – | inactive | – | 46.7 µM (active) and 47.4 µM (active) | – | inactive | – | 39.6 µM (active) | 50.5 µM (active) and 49.1 µM (active) | 30 µM (active) | 39 µM (active) and 32.8 µM (active) | 347 nM (active) | – | 46.1 µM (active) and 45.6 µM (active)
6 | C=C(C)C(=O)OCCC(F)(F)C(F)(F)C(F)(F)C(F)(F)C(F)(F)C(F)(F)F | – | inactive | – | inactive | – | inactive | inactive | inactive | inactive | – | inactive | inactive | inactive | – | – | – | – | – | inactive | –
